According to PubChem BioAssay (NCI):
The panel holds about 79,000 compounds, 15% with a hit somewhere; the sample as a whole holds those more often. Rule as the data show it: active = growth inhibition above about 70%; inactive = the rest.

Columns and labels:
[1] = NCI Yeast Anticancer Drug Screen. Data for the rad50 strain (AID 155);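 also: 0% = growth of vehicle-only cultures of the same strain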; settings: S. cerevisiae rad50 strain growth inhibition; at 50.0 µM; stronger effect = higher value
Summary of the method: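 Inhibition values express reduced yeast growth in compound-treated cultures relative to vehicle-treated controls.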

[2] = NCI Yeast Anticancer Drug Screen. Data for the mec2-1 strain (AID 157); settings: S. cerevisiae mec2-1 strain, at 50.0 µM, stronger effect = higher value
Summary of the method: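 Test agents were screened against the mec2-1 yeast strain, with defined DNA repair or cell cycle alteration. Growth was scored as inhibition against vehicle-only controls.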

[3] = NCI Yeast Anticancer Drug Screen. Data for the sgs1 mgt1 strain (AID 161);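 also: 0% = growth of cultures given vehicle only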; settings: S. cerevisiae sgs1 mgt1 strain, at 50.0 µM, stronger effect = higher value
Summary of the method: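 Mutant yeast exposed to compound; growth scored against vehicle-only wells.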

[4] = NCI Yeast Anticancer Drug Screen. Data for the cln2 rad14 strain (AID 165);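 also: 0% = growth equal to vehicle treated cultures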; settings: S. cerevisiae cln2 rad14 strain, at 50.0 µM, stronger effect = higher value
Summary of the method: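 Growth of compound-exposed yeast (cln2 rad14 genotype) measured and expressed as inhibition relative to vehicle.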

[5] = NCI Yeast Anticancer Drug Screen. Data for the bub3 strain (AID 167); settings: S. cerevisiae bub3 mutant strain, at 50.0 µM, stronger effect = higher value
Summary of the method: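 Steps: expose the mutant yeast strain to compound; grow alongside vehicle-treated cultures; measure growth; express inhibition against the vehicle cultures.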

[6] = NCI Yeast Anticancer Drug Screen. Data for the mlh1 rad18 strain (AID 175); settings: S. cerevisiae mlh1 rad18 strain growth inhibition; at 50.0 µM; stronger effect = higher value
Summary of the method: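 In this whole-cell yeast screen, a strain with altered DNA damage repair is challenged with compound, and its growth is measured against matched vehicle-treated controls.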

Measured: growth inhibition

Cc1ccc(OS(=O)(=O)NC(=O)NCc2ccco2)cc1
inactive: [1] 18.8% | [2] 4.9% | [3] 7.7% | [4] 8.9% | [5] 3.95% | [6] 4.35%

CCc1nc(N)nc(N)c1-c1ccc2nn(-c3ccccc3)[n+]([O-])c2c1
inactive: [1] 4.25% | [2] 10.8% | [3] 20% | [4] 14.8% | [5] 14% | [6] 4.85%

O=C(OC1(c2nccc3ccccc23)CCCN(Cc2ccccc2)C1)c1ccccc1 (stereo not given)
inactive: [1] 28.9% | [2] 11.8% | [3] 15.9% | [4] 14.2% | [5] -1.4% | [6] 24.1%

Cc1cc(CSCCc2nc3ccccc3[nH]2)c(O)c(CSCCc2nc3ccccc3[nH]2)c1
inactive: [1] 15.1% | [2] 3.8% | [3] 5.55% | [4] -42% | [5] -6.65% | [6] 14.4%

CCCCCCCCCCCCCCCCN1C(=O)c2ccccc2S1(=O)=O
inactive: [1] -14.7% | [2] -15.8% | [3] -10.5% | [4] 32.5% | [5] -2.2% | [6] 5.1%

CCOC(=O)C1Sc2c(c(=O)n(C)c3ccccc23)C1=O (stereo not given)
inactive: [1] 34.1% | [2] 36.6% | [3] 34.1% | [4] 40.7% | [5] -8.45% | [6] 41.2%

COc1cccc(NC(=S)/C(=C(/[O-])c2ccc([N+](=O)[O-])cc2)[n+]2cccc3ccccc32)c1
inactive: [1] 26.1% | [2] 19.2% | [3] 22.1% | [4] 33.2% | [5] 28.2% | [6] 10.5%

NC(=O)C1CCCN1C(=O)C(Cc1cnc[nH]1)NC(=O)C1CCCC1 (stereo not given)
inactive: [1] -46.4% | [2] -1.6% | [3] -1.65% | [4] 8.1% | [5] 7.05% | [6] -8.35%

O=c1ccc2c([nH]1)CCCC2
inactive: [1] -8.25% | [2] -8.25% | [3] -30.9% | [4] 1.35% | [5] -9.15% | [6] 0.55%

CCN(CC)CCOC(=O)c1ccc(N=NC2Sc3nc4ccccc4n3C2=O)cc1 (stereo not given)
inactive: [1] 27.9% | [2] 20.2% | [3] 15.9% | [4] 14.4% | [5] 6.8% | [6] 27.8%

O=C1CSC(c2ccccn2)N1CCN1C(=O)CSC1c1ccccn1 (stereo not given)
inactive: [1] 7.4% | [2] -0.85% | [3] -15.9% | [4] -4.35% | [5] -8.05% | [6] 6.65%

c1csc(-c2sc(-c3ccsc3)cc2Cc2ccsc2)c1
inactive: [1] -23.1% | [2] -20.1% | [3] -32.9% | [4] -14.4% | [5] -26.6% | [6] -23.3%

COc1ccc2c(c1)OC[C@@H]1c3cc(O)c(OCc4ccccc4)cc3O[C@]21C
inactive: [1] 9.9% | [2] 40.8% | [3] 10.3% | [4] 53.5% | [5] 21.7% | [6] -26%

OCc1ccccc1
inactive: [1] 37% | [2] 19.2% | [3] 0.1% | [4] -14.7% | [5] 29.4% | [6] 26.1%

COC(=O)[C@H]1[C@H]2C[C@@H]3c4[nH]c5ccccc5c4CCN3C[C@H]2C[C@@H](OC(=O)c2cc(OC)c(OC)c(OC)c2)[C@@H]1OC
inactive: [1] 15.8% | [2] -7.35% | [3] 17.1% | [4] 5.6% | [5] 18.5% | [6] 17.3%

Cc1ccccc1NC(=O)CSc1nnc(Cc2ccccc2)o1
inactive: [1] -15.3% | [2] -20.6% | [3] -36.8% | [4] -13.5% | [5] -33.8% | [6] -35.5%

COC1=CC(=O)N/C1=C(\OC)c1ccccc1
inactive: [1] -24.5% | [2] -0.95% | [3] -7% | [4] -5.6% | [5] -15.2% | [6] -5.2%

CC1=C[C@H](C[C@]2(C)c3c(c4c(C)cccc4oc3=O)O[C@@H]2C)OC1=O
inactive: [1] 1% | [2] 24.4% | [3] 11.3% | [4] 17.2% | [5] -3.2% | [6] 33.2%

O=C1c2ccccc2OCC1CS(=O)(=O)CC1COc2ccccc2C1=O (stereo not given)
inactive: [1] -9.5% | [2] 9.7% | [3] -5.45% | [4] 16.2% | [5] -0.5% | [6] 7.4%

COC(=O)c1cccn1C(=O)c1ccc(C)c(OCc2ccccc2)c1[N+](=O)[O-]
inactive: [1] 1.6% | [2] -15.8% | [3] 4.95% | [4] -8.3% | [5] 18.5% | [6] 8.05%
